# Tests used:
# Assay in all cases: universal protein binding microarray (PBM); transcription factors of Arabidopsis thaliana; high values mean tight binding
# Conditions in all cases: protein: recombinant; tags: GST; chain copies: 2; dsDNA, one strand shown
# GST-ANAC092(1-176) = target: T1, GST-ANAC092(1-176) (Arabidopsis thaliana, UniProt Q9FKA0 1-176)
# T1 sequence: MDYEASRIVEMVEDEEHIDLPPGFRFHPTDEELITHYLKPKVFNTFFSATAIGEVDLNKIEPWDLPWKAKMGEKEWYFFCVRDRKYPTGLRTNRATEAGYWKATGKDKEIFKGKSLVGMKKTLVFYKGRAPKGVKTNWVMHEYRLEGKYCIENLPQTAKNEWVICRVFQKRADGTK
# Outline: (§1)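 GST-tagged proteins (NAC-domain, full-length or DNA-binding-domain) were induced in cells, with zinc acetate supplied for zinc-finger proteins, then purified on glutathione–Sepharose 4B. Each was tested in duplicate at 200 to 500 nM final on custom all-10-mer Agilent 4 × 180K arrays rendered double-stranded by primer extension. The binding value is the normalised enrichment score (E-score) across gapped and ungapped 8-mers.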
# GST-NTL6(1-168) = GST-NTL6(1-168) (Arabidopsis thaliana, UniProt Q9SCK6 1-168)
# Outline: as §1
# GST-ANAC019 NAC domain = target: T2, GST-ANAC019 NAC domain (Arabidopsis thaliana, UniProt Q9C932 14-162)
# T2 sequence: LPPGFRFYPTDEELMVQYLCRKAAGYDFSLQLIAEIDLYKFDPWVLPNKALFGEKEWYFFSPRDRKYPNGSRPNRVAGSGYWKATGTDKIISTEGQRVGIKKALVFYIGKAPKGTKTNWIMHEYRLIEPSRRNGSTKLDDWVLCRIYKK
# Outline: as §1
# GST-ANAC055(1-171) = target: T3, GST-ANAC055(1-171) (Arabidopsis thaliana, UniProt Q9LDY8 1-171)
# T3 sequence: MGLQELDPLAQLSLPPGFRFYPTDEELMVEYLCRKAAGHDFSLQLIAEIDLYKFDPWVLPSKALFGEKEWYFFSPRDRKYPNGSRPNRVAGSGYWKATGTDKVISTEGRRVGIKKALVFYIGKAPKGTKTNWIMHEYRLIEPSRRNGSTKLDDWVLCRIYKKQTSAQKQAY
# Outline: as §1
# GST-ATAF1 NAC domain = target: T4, GST-ATAF1 NAC domain (Arabidopsis thaliana, UniProt Q39013 7-158)
# T4 sequence: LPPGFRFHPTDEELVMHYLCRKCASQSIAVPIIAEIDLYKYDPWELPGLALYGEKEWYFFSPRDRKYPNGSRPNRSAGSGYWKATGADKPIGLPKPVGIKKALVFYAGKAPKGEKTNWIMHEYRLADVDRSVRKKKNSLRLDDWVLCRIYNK
# Outline: as §1
# [1] = target: T5, GST-ANAC092(1-285) full length (Arabidopsis thaliana, UniProt Q9FKA0 1-285)
# T5 sequence: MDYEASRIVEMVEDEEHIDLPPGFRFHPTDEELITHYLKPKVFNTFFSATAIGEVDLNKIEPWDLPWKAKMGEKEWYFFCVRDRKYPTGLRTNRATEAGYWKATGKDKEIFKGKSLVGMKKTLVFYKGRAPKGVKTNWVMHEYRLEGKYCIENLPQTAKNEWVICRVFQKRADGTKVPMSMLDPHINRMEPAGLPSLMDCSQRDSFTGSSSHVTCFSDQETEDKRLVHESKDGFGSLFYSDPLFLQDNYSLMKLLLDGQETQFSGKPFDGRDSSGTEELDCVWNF
# Outline: as §1
# GST-NAP(1-166) = target: T6, GST-NAP(1-166) (Arabidopsis thaliana, UniProt O49255 1-166)
# T6 sequence: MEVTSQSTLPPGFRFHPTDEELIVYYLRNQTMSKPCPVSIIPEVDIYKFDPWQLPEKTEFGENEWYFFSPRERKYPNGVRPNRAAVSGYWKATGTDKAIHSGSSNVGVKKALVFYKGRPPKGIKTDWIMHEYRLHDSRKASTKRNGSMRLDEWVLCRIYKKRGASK
# Outline: as §1
# GST-NST2(1-184) = target: T7, GST-NST2(1-184) (Arabidopsis thaliana, UniProt Q9M274 1-184)
# T7 sequence: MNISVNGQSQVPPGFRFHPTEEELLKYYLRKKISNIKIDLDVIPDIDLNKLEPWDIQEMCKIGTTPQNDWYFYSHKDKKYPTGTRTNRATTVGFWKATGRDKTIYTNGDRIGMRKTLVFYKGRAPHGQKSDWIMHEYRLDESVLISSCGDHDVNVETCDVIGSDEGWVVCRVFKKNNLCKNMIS
# Outline: as §1
# GST-NTL8 NAC domain = target: T8, GST-NTL8 NAC domain (Arabidopsis thaliana, UniProt Q9XIN7 14-156)
# T8 sequence: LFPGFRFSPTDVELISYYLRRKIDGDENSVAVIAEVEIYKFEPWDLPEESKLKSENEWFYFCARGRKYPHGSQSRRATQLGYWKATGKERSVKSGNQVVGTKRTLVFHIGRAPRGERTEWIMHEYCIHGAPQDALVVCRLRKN
# Outline: as §1
# GST-SND1(1-203) = target: T9, GST-SND1(1-203) (Arabidopsis thaliana, UniProt Q9LPI7 1-203)
# T9 sequence: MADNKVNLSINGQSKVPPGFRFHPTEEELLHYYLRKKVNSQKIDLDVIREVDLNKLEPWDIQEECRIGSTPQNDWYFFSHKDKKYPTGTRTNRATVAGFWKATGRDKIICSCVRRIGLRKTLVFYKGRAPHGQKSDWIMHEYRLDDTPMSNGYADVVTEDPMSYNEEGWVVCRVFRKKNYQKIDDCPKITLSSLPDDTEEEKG
# Outline: as §1
# GST-VND3 NAC domain = target: T10, GST-VND3 NAC domain (Arabidopsis thaliana, UniProt Q9FH59 12-162)
# T10 sequence: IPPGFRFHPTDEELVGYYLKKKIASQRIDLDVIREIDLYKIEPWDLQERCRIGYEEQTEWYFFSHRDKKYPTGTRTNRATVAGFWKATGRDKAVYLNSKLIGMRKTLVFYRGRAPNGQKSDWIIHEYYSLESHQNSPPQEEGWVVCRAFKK
# Outline: as §1
# GST-VND7 NAC domain = target: T11, GST-VND7 NAC domain (Arabidopsis thaliana, UniProt Q9C8W9 9-158)
# T11 sequence: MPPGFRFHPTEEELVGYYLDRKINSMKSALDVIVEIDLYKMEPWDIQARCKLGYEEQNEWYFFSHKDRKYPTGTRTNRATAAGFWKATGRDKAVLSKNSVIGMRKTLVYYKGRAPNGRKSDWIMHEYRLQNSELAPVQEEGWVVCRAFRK
# Outline: as §1
# Chain of GST-NTL6(1-168) (Q9SCK6 1-168): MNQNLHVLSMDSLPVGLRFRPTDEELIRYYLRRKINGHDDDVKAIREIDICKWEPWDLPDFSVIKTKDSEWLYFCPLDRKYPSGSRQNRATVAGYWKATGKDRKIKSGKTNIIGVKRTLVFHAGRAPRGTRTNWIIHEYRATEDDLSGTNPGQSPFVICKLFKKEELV
Sequence,binding signal (GST-ANAC092(1-176)) [E-score],binding signal (GST-NTL6(1-168)) [E-score],binding signal (GST-ANAC019 NAC domain) [E-score],binding signal (GST-ANAC055(1-171)) [E-score],binding signal (GST-ATAF1 NAC domain) [E-score],binding signal [1] [E-score],binding signal (GST-NAP(1-166)) [E-score],binding signal (GST-NST2(1-184)) [E-score],binding signal (GST-NTL8 NAC domain) [E-score],binding signal (GST-SND1(1-203)) [E-score],binding signal (GST-VND3 NAC domain) [E-score],binding signal (GST-VND7 NAC domain) [E-score]
ATACGCAA,0.485,0.0867,0.429,0.397,0.336,0.487,0.459,0.406,0.172,0.462,0.435,0.433
TTACTCAA,0.345,0.078,0.0697,0.0741,0.223,0.359,0.0501,0.247,0.0629,0.445,0.165,0.126
GTAAGAAA,0.296,0.422,0.224,0.206,0.311,0.332,0.101,0.289,0.214,0.303,0.16,0.19
GAAGGAAC,0.189,0.445,0.172,0.172,0.0557,0.204,0.148,0.249,0.45,0.337,0.114,0.181
GTGACGTA,0.447,0.0989,0.375,0.36,0.39,0.452,0.417,0.311,,0.467,0.365,0.413
TACACGCA,0.467,0.0803,0.415,0.382,0.369,0.463,0.375,0.363,,0.385,0.404,0.385
AACGTAAC,0.335,0.15,0.15,0.212,0.253,0.37,0.315,0.324,0.143,0.419,0.278,0.269
ATAGCGTG,0.464,0.0569,0.174,0.167,0.128,0.47,0.105,0.332,,0.418,0.218,0.15
TACGTTAA,0.43,0.14,0.0653,0.154,0.243,0.432,0.12,0.321,,0.462,0.249,0.173
ATTCCGTG,0.408,0.129,0.438,0.448,0.3,0.401,0.329,0.251,,0.135,0.386,0.41
CCACGCAA,0.472,0.116,0.383,0.363,0.235,0.474,0.305,0.348,0.0836,0.41,0.354,0.337
CACGTTTC,0.424,0.107,0.381,0.375,0.383,0.432,0.332,0.286,0.217,0.299,0.262,0.298
AACACGCC,0.391,0.094,0.238,0.253,0.0901,0.431,0.184,0.144,,0.144,0.1,0.0653
ACGTCACT,0.383,0.0658,0.365,0.342,0.354,0.406,0.354,0.234,,0.314,0.355,0.328
AACGTGTA,0.403,0.0638,0.165,0.2,0.266,0.432,0.125,0.265,,0.295,0.275,0.0615
GTTTCGTA,0.375,0.0501,0.0919,0.15,0.173,0.405,0.185,0.163,0.0561,0.318,0.293,0.124
AAGCGTAA,0.214,0.0576,0.168,0.0793,0.175,0.3,0.119,0.212,,0.426,0.13,0.115
ACACGGAA,0.464,0.0747,0.486,0.481,0.376,0.458,0.45,0.328,,0.057,0.467,0.479
GAACACGC,0.382,0.0566,0.289,0.237,0.19,0.427,0.248,0.205,,0.158,0.138,0.174
GTGAAGAA,0.238,0.244,0.305,0.215,0.316,0.197,0.164,0.129,0.403,0.182,0.304,0.288
ACACGCTA,0.484,0.0935,0.16,0.193,0.116,0.49,0.194,0.4,,0.438,0.079,0.104
CACACGCA,0.453,0.0743,0.389,0.321,0.248,0.47,0.375,0.229,0.141,0.327,0.375,0.353
AACACGCT,0.416,0.134,0.185,0.236,0.174,0.431,0.2,0.3,,0.227,0.0943,0.142
ACACACGC,0.37,0.0666,0.169,0.199,0.135,0.423,0.0855,0.221,,0.221,0.198,0.213
TAACGTGA,0.42,0.0647,0.144,0.213,0.208,0.419,0.168,0.257,,0.385,0.251,0.0561
AATTGCGT,0.451,0.0568,0.394,0.395,0.319,0.46,0.432,0.294,0.0923,0.412,0.415,0.418
ACGTATCT,0.189,0.0824,0.425,0.38,0.334,0.306,0.393,0.189,,0.14,0.393,0.313
CACGAAAC,0.425,0.112,0.358,0.343,0.261,0.452,0.208,0.224,0.137,0.177,0.326,0.246

# From paper PMC4081100, “A DNA-binding-site landscape and regulatory network analysis for NAC transcription factors in Arabidopsis thaliana”
